Reference: PubChem BioAssay AID651818 (Broad Institute, 2012)
Measured potencies and affinities stand elsewhere. Results filed as inconclusive are left out. Active and inactive are the calls of the source. Rule as the data show it: inconclusive = activity change below about -55%; inactive = above that.

Assay: intracellular Trypanosoma cruzi inhibitors in host cells – cell-based, plate reader, cherry-pick samples, set 3, dose response (AID 651818)
Details: series mostly up to 10 µM

Structure (SMILES)	outcome
Cc1ccc(S(=O)(=O)Nc2cccc3c2O[C@H](CN(C)CC2CCCCC2)[C@@H](C)CN([C@H](C)CO)C3=O)cc1	inactive
C[C@H](CO)N1C[C@H](C)[C@H](CN(C)Cc2ccc3c(c2)OCO3)Oc2c(NC(=O)Nc3ccc(F)cc3)cccc2C1=O	inactive
C[C@@H]1CN([C@@H](C)CO)C(=O)c2cccc(NC(=O)Nc3ccccc3)c2O[C@@H]1CN(C)S(=O)(=O)c1cn(C)cn1	inactive
C[C@H](CO)N1C[C@H](C)[C@@H](CN(C)Cc2ccc3c(c2)OCO3)Oc2c(NS(=O)(=O)c3ccc(Cl)cc3)cccc2C1=O	inactive
C[C@H](CO)N1C[C@H](C)[C@H](CN(C)S(C)(=O)=O)Oc2c(NS(=O)(=O)c3ccc(Cl)cc3)cccc2C1=O	inactive
C[C@@H]1CCCCO[C@@H](CN(C)Cc2ccc(C(F)(F)F)cc2)[C@@H](C)CN([C@H](C)CO)C(=O)c2cc(NC(=O)Nc3ccc4c(c3)OCO4)ccc2O1	inactive
C[C@H](CO)N1C[C@H](C)[C@@H](CN(C)S(=O)(=O)c2ccc(F)cc2)Oc2c(NC(=O)c3cnccn3)cccc2C1=O	inactive
CC(C)NC(=O)Nc1cccc2c1O[C@H](CN(C)Cc1ccc3c(c1)OCO3)[C@@H](C)CN([C@H](C)CO)C2=O	inactive
C[C@H](CO)N1C[C@H](C)[C@H](CN(C)C(=O)NC2CCCCC2)Oc2c(NS(=O)(=O)c3ccc(F)cc3)cccc2C1=O	inactive
C[C@@H]1CN([C@@H](C)CO)C(=O)c2cccc(N(C)C)c2O[C@H]1CN(C)Cc1ccc2c(c1)OCO2	inactive
C[C@@H]1CN([C@@H](C)CO)C(=O)c2cccc(NS(=O)(=O)c3cn(C)cn3)c2O[C@H]1CN(C)C(=O)Nc1ccc(F)cc1	inactive
Cc1noc(C)c1S(=O)(=O)Nc1cccc2c1O[C@@H](CN(C)CC1CC1)[C@@H](C)CN([C@H](C)CO)C2=O	inactive
C[C@H](CO)N1C[C@H](C)[C@@H](CN(C)S(=O)(=O)c2ccc(Cl)cc2)Oc2c(NC(=O)C3CC3)cccc2C1=O	inactive
C[C@@H]1CN([C@H](C)CO)C(=O)c2cccc(NS(=O)(=O)c3cn(C)cn3)c2O[C@@H]1CN(C)CC1CCCCC1	inactive
C[C@@H]1CN([C@@H](C)CO)C(=O)c2cccc(NC(=O)c3ccncc3)c2O[C@@H]1CN(C)C	inactive
C[C@H](CO)N1C[C@H](C)[C@H](CN(C)S(C)(=O)=O)Oc2c(NS(=O)(=O)c3ccc(F)cc3)cccc2C1=O	inactive
C[C@@H]1CN([C@@H](C)CO)C(=O)c2cccc(NC(=O)c3cnccn3)c2O[C@H]1CN(C)CC1CC1	inactive
C[C@@H]1CN([C@H](C)CO)C(=O)c2cccc(NC(=O)c3ccncc3)c2O[C@@H]1CN(C)Cc1ccc(C(=O)O)cc1	inactive
COc1ccc(NC(=O)N(C)C[C@H]2Oc3c(NC(=O)C4CCOCC4)cccc3C(=O)N([C@H](C)CO)C[C@@H]2C)cc1	inactive
COc1ccc(NC(=O)N(C)C[C@H]2Oc3c(NC(=O)C4CCCCC4)cccc3C(=O)N([C@H](C)CO)C[C@@H]2C)cc1	inactive
C[C@@H]1CN([C@@H](C)CO)C(=O)c2cccc(NS(C)(=O)=O)c2O[C@H]1CN(C)C(=O)NC1CCCCC1	inactive
CC(C)NC(=O)N(C)C[C@@H]1Oc2c(NS(=O)(=O)c3ccc(F)cc3)cccc2C(=O)N([C@H](C)CO)C[C@@H]1C	inactive
